Hits are enriched below; roughly 1.1% of the tested compounds scored in any of these assays.
GALR2 ag: agonists of human galanin receptor 2 (GALR2); O43603; GALR2-expressing cells, agonist activation read-out; activation, % (no concentration beside the values); 0.48% of 140,000 active; AID 803; in the data active means activation above about 5%, passing the limit was not always enough;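 further: 0% = vehicle buffer wells and 100% = reference agonist at full effect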
Target sequence (O43603 whole entry, looked up): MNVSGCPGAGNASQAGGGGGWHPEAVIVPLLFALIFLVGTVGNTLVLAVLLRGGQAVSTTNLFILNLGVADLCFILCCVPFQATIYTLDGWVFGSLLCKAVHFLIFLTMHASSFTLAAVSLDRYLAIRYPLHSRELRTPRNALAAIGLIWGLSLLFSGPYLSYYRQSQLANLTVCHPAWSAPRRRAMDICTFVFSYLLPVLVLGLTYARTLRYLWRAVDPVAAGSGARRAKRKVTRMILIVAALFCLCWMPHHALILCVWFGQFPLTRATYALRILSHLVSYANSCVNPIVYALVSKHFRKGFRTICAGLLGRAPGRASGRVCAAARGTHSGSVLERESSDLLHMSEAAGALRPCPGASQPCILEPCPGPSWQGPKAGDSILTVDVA
S1P2 antag: S1P2 (human) receptor antagonism | cell-based S1P2 antagonist assay, inhibition at 5 uM | inhibition, % at 5 µM | 0.21% of 97,000 active | AID 736; in the data active means inhibition above about 45%;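 further: CRE beta-lactamase reporter cells expressing human S1P2 stimulated with S1P; 0% = agonist at EC80 alone and 100% = agonist plus reference antagonist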
Target sequence (O95136 whole entry, looked up): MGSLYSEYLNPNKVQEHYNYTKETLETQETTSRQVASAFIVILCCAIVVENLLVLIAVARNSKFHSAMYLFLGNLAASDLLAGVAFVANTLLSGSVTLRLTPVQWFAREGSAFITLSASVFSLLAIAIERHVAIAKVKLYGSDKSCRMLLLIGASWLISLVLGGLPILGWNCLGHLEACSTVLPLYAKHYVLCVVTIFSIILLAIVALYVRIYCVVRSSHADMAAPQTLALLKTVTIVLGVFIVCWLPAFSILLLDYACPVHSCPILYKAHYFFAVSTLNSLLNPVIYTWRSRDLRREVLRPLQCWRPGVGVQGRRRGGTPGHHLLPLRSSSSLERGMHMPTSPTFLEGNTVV
S1P2 ag: activates the human S1P2 receptor; 0.46% of 97,000 active; S1P2-expressing cell line, agonist reporter read-out; activation, % at 4.5 µM; O95136; AID 729; in the data active means activation above about 16%;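 further: 0% = vehicle low control and 100% = maximal reference agonist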
GALR2 antag: GALR2 (human) receptor antagonism | O43603 | GALR2-expressing cells, antagonist mode | inhibition, % at 4 µM | 0.39% of 140,000 active | AID 828;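 further: cells stimulated with galanin 1-16 at roughly its EC80; 0% = agonist challenge control and 100% = basal control without agonist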
GALR2 ant conf: confirmation of human galanin receptor 2 (GALR2) antagonists; shares compounds with GALR2 antag; 60% of 480 active; inhibition, % at 4 µM; GALR2-expressing cells, antagonist mode, inhibition;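 further: cells stimulated with galanin at about its EC80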
BLA inhib ctr: counter-screen for GALR2 antagonists: beta-lactamase reporter inhibitors; shares compounds with GALR2 antag; CHO NFAT-BLA reporter, beta-lactamase FRET, thapsigargin-stimulated; inhibition, % at 4.2 µM; 36% of 480 active; AID 867;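 active means inhibition above the mean inhibition across tested compounds plus 3 SD, cut at about 27% in these data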;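 further: 0% = 500 nM thapsigargin stimulated wells and 100% = unstimulated BSA only wells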
Active calls of the source: *; nt = no result shown. Unless noted, no stated cut-off is given here; in the data, active means inhibition above about 27%; inactive means the rest.

SMILES | GALR2 ag | S1P2 antag | S1P2 ag | GALR2 antag | GALR2 ant conf | BLA inhib ctr
N#C/C(=C/c1ccc(-c2ccc(S(N)(=O)=O)cc2)o1)C(=O)Nc1ccccc1 | 0.5 | nt | nt | -2.6 | nt | nt
CNC(=O)C1=C(C)NC(=S)NC1c1cc2c(cc1OC)CCCC2 (stereo not drawn) | -1.2 | nt | nt | -3.8 | nt | nt
CCN(CC)c1ccc2cc(C(C)=O)c(=O)oc2c1 | 2.7 | 16.8 | 0.7 | 4.7 | nt | nt
COc1ccc(NC(=O)/C(Cl)=C(/Cl)S(=O)Cc2ccccc2)cn1 (stereo not drawn) | -3.1 | 100.8* | -6.6 | 104.9* | 101.5* | 105.7*
N#C/C(=C\c1cccs1)c1nc2ccccc2[nH]1 | -1.1 | nt | nt | 32.5* | 30.2* | 8.0
Cc1cc(N/N=C/c2ccc(O)c(C)c2O)nc(-c2ccccc2O)n1 | -1.8 | nt | nt | 31.3* | 33.3* | 12.3
CN(C)C(=S)SCC(=O)Nc1ccc(Cl)cc1Cl | -0.7 | nt | nt | -1.2 | nt | nt
COc1ccc(C(=O)C(CCCCC(CN(C)C)C(=O)c2ccc(OC)cc2)CN(C)C)cc1 (stereo not drawn) | -2.7 | 10.9 | -0.9 | 7.2 | nt | nt
Cn1c2c(c(=O)n(C)c1=O)C(C(F)(F)F)(C(F)(F)F)N=C(c1ccc(Cl)cc1)N2 | -0.9 | 85.6* | -7.9 | 67.8* | 72.5* | 58.0*
Cc1ccc(S(=O)(=O)N2CCOCC2)cc1C(=O)N1c2ccccc2Sc2ccccc21 | -1.9 | 2.6 | -1.9 | 1.8 | nt | nt
COc1ccc(C(=O)N=c2c(C#N)cc3c(=O)n4cccc(C)c4nc3n2Cc2ccco2)cc1 | 3.4 | -11.7 | 0.6 | -8.1 | nt | nt
CC(=O)n1cc(Nc2ccccc2C(=O)O)c2ccccc21 | -2.6 | 8.6 | -2.4 | 10.6 | nt | nt
O=C(O)c1ccc(NC(=S)Nc2ccccc2)cc1 | -0.5 | nt | nt | 3.4 | nt | nt
CC1(C)CC(=O)C2=C(C1)N(c1cccc(O)c1)C1=C(C2)C(=O)CC(C)(C)C1 | 1.8 | 26.3 | -0.1 | 43.0* | 25.1 | 25.2
O=C(N/N=C/c1cc2c3c(c1O)CCCN3CCC2)c1ccccc1O | -1.5 | nt | nt | 32.3* | 35.3* | 24.5
Cc1sc2ncnc(NCc3cccs3)c2c1C | -1.6 | 37.0 | -0.6 | 27.5* | 24.2 | 14.0
CSCCC(Nc1ncnc2ccc(Br)cc12)C(=O)O (stereo not drawn) | -2.6 | -12.9 | -4.9 | 4.1 | nt | nt
Cc1ccc(O)c(C(=O)c2cnc3c(c2)c(C)nn3-c2ccccc2)c1 | -1.5 | nt | nt | -0.4 | nt | nt
Cc1ccc(C(=O)Cn2nnc3ccccc32)cc1 | -2.4 | 2.0 | -5.2 | 6.7 | nt | nt
N#C/C(=C/c1ccc(-c2ccc(S(N)(=O)=O)cc2)o1)c1nc2ccccc2s1 | 0.0 | nt | nt | 28.4* | 40.8* | 51.6*
COc1cccc(CN2C(=O)Nc3ccccc3C(=O)N2C(C)(C)C)c1 | 0.0 | -6.0 | 2.9 | -5.2 | nt | nt
COc1cc2nc(SCc3ccc(Cl)cc3Cl)n(Cc3cccs3)c(=N)c2cc1OC | -1.9 | 16.2 | -6.0 | -12.3 | nt | nt
C=CCn1nc([N+](=O)[O-])nc1Sc1cccc2cccnc12 | -1.4 | nt | nt | 31.2* | 26.7 | 10.7
CCCCCCCCNc1ncnc2ccccc12 | -1.3 | 78.4* | -3.2 | 39.5* | 54.0* | 18.2
CCOCCCn1c(SCC(=O)/C(C#N)=C(\C)N)nc2ccccc2c1=O | -0.5 | nt | nt | -1.7 | nt | nt
SMILES | GALR2 ag | S1P2 antag | S1P2 ag | GALR2 antag | GALR2 ant conf | BLA inhib ctr
Clc1cccc(Cl)c1Cn1cnc2c(N3CCCCCC3)ncnc21 | 0.5 | -30.7 | 9.9 | 1.6 | nt | nt
O=C(Nc1ccc2nc(-c3cccnc3)[nH]c2c1)C12CC3CC(CC(C3)C1)C2 | -2.8 | 4.1 | -7.0 | 42.5* | 29.6* | 9.6
Cc1cccc(NC(=O)Cn2c([N+](=O)[O-])cnc2C)c1C | -2.3 | nt | nt | 2.8 | nt | nt
O=C1c2cccc3cccc(c23)C(=O)N1c1nccs1 | -1.4 | 11.8 | 0.0 | -14.5 | nt | nt
CC1=C(C)CS(=O)N(c2ccc(S(N)(=O)=O)cc2)C1 (stereo not drawn) | -1.1 | -0.3 | -1.2 | 29.6* | 27.8* | 10.6
O=C(Nc1ccc(N2CCN(C(=O)c3ccccc3)CC2)c(Cl)c1)c1ccco1 | -2.0 | 16.2 | -3.7 | 12.4 | nt | nt
Cc1ccccc1Nc1nc(N)nc(COC(=O)c2cccc(S(=O)(=O)N(C)C)c2)n1 | -0.1 | nt | nt | -11.6 | nt | nt
O=C(N/N=C/C(Br)=C\c1ccccc1)c1n[nH]c2c1CCC2 | 2.5 | -8.2 | -2.3 | 32.8* | 37.5* | 60.9*
CCC(NC(=O)Nc1nnc(C(F)(F)F)s1)(C(F)(F)F)C(F)(F)F | 4.3 | 74.8* | -4.9 | 58.9* | 39.4* | 16.2
COc1ccc(OCCNc2cc(Cl)ccc2[N+](=O)[O-])cc1 | -3.7 | -1.3 | 0.6 | 71.2* | 10.7 | 5.2
Cc1ccc(S(=O)(=O)/N=C2/C=C(Sc3ncn[nH]3)C(=O)c3ccccc32)c(C)c1 | -1.1 | nt | nt | 27.1* | 15.6 | 26.7
CCCN1C(=O)/C(=N\OCC(=O)NC23CC4CC(CC(C4)C2)C3)c2ccccc21 | -1.1 | nt | nt | 5.3 | nt | nt
COC(=O)c1cn[nH]c1NC(=S)Nc1ccc(C)cc1Cl | -1.6 | -19.1 | -10.7 | 10.7 | nt | nt
Cc1cccc(C(=O)NNC(=O)c2ccco2)c1 | -1.1 | nt | nt | -3.8 | nt | nt
Cc1cc(=O)oc2cc(OCc3ccc(C(=O)OCC(=O)Nc4ccccc4OC(F)F)cc3)ccc12 | -2.4 | nt | nt | 6.5 | nt | nt
CC(Sc1ccccc1)C(=O)Nc1ccccc1C(=O)N1CCOCC1 (stereo not drawn) | -0.8 | 14.4 | -6.1 | 13.0 | nt | nt
Cc1c(C(=O)Nc2ccncc2)sc2nc(-c3ccccc3)cn12 | -0.3 | nt | nt | 27.6* | 16.6 | 7.6
CCCCCOc1ccc(CSC(=N)N)cc1[N+](=O)[O-] | 1.9 | 13.9 | 2.1 | -15.9 | nt | nt
CC(Cc1cccs1)NC(=O)Nc1ccc(F)cc1 (stereo not drawn) | -3.3 | 3.9 | -4.9 | 28.4* | 11.9 | 8.7
CCN1CCN(Cc2ccc(NC(=O)CC3Oc4ccc(C)cc4NC3=O)cc2)CC1 (stereo not drawn) | -2.2 | 15.9 | -6.0 | 34.2* | 1.7 | 3.3
Cc1cccc(CSc2cccc3cccnc23)c1 | -1.4 | 29.2 | -5.2 | 29.2* | 24.3 | 19.3
COc1cccc(/C=N/Nc2nc(N3CCCC3)nc(N3CCCC3)n2)c1O | -1.4 | -6.3 | -10.3 | 28.6* | 17.2 | 2.5
Cc1nn(C)c(C)c1N1C(=O)c2cccc3c(N)ccc(c23)C1=O | -1.1 | nt | nt | 31.7* | 19.8 | 24.9
Cc1nc2sccn2c1-c1csc(NCc2ccccc2)n1 | -1.8 | 40.7 | -7.0 | 27.2* | 23.7 | -1.3
CCN(CC)S(=O)(=O)c1ccc(Cl)c(C(=O)Nc2ccc(Cl)cc2[N+](=O)[O-])c1 | -1.8 | nt | nt | 28.4* | 19.7 | 11.8
O=[N+]([O-])c1cc([N+](=O)[O-])c(N2CCCCCC2)cc1NCCO | -0.2 | 11.7 | -2.9 | -6.1 | nt | nt
O=C(Oc1ccccc1/C=C\C(=O)c1cc2ccccc2o1)c1ccccc1 | -0.6 | nt | nt | 27.4* | 25.6 | 14.0
CC(=O)SC(C[N+](=O)[O-])c1cn(C(C)=O)c2ccccc12 (stereo not drawn) | -1.1 | 28.7 | -9.6 | 34.8* | 55.6* | 20.7
Cc1ccccc1OCCn1cc(/C=C(\C#N)C(=O)NCc2ccco2)c2ccccc21 | 1.4 | nt | nt | -5.0 | nt | nt
Cc1ccc(Cl)c(NC(=O)COC(=O)c2ccccc2C(=O)c2ccc(Cl)c([N+](=O)[O-])c2)c1Cl | 0.5 | nt | nt | 69.2* | 80.1* | 71.1*

Assay outcomes as filed in PubChem BioAssay.
